The list is not random: actives were taken first. Their share in the collection is about 2.9%.
GRK2 aptamer HTS: compounds blocking aptamer binding on GRK2 – biochemical, human GRK2, bead flow cytometry, HTS, primary screen. inhibition of aptamer binding, % at 10 µM. FAM-aptamer displacement from GRK2. Beta-adrenergic receptor kinase 1 (Homo sapiens), P25098. hit rate 0.59% among 330,000;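 active means inhibition of aptamer binding above 40%, roughly 3 SD of noise, on plates passing a quality check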;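 further: median bead fluorescence of bound FAM aptamer so fluorescent compounds give negative values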
Beta2AR agonist: beta2AR agonists driving receptor internalization, primary screen, cell-based, FAP fluorogen, flow cytometry. Beta-2 adrenergic receptor (Homo sapiens), P07550. AID 504454, 2011. response, % (concentration not given with the values). Am2.2-beta2AR cells. hit rate 0.43% among 340,000;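 active means response above a set limit, near 3 SD of response in nonfluorescent compounds, cut at about 42% in these data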
Target sequence (P07550 whole entry, looked up): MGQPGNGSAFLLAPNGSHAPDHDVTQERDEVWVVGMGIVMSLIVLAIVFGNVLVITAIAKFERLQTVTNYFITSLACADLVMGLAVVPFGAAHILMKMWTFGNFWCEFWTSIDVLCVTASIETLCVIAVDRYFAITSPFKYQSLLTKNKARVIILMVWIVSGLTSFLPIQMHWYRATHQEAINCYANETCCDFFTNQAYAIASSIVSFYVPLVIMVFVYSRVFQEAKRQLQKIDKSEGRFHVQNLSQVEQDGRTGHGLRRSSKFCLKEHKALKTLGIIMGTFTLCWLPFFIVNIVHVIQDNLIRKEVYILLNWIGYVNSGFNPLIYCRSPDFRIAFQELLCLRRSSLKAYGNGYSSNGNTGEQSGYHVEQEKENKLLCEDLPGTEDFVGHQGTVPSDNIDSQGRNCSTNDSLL
MEKK2 mut-MEK5: MEK5 binding signal on mutant MEKK2 PB1, primary screen, biochemical, multiplex bead flow cytometry, Alexa488-MEK5; Alexa488-MEK5 binding to MEKK2 mutant; percent response, % at 10 µM; AID 1530, 2009; hit rate 0.35% among 290,000; in the data active means percent response above about 24%, passing the limit was not always enough
MEKK3 PB1 HTS: modulators of MEKK3-MEK5 PB1 binding, primary screen, biochemical, wildtype MEKK3, multiplex bead flow cytometry, Alexa488-MEK5. Mitogen-activated protein kinase kinase kinase 3 (Homo sapiens), Q99759. binding response (% of control), % at 10 µM. hit rate 1.4% among 290,000. AID 1529, 2009. bead-based flow cytometry, Alexa488-MEK5 binding to MEKK3; actives lie on both sides; 0 = blocked by unlabeled MEK5, 100 = vehicle;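 active means binding response more than 3 SD above or below the average of its plate-row segment, actives on both sides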;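 further: Alexa488 bead fluorescence after subtracting the streptavidin-only scavenger bead signal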
MEKK2 WT-MEK5: modulators of MEK5 binding to wildtype MEKK2, primary screen, biochemical, multiplex bead flow cytometry, Alexa488-MEK5 | binding response (% of control), % at 10 µM | Alexa488-MEK5 binding to MEKK2 WT; actives lie on both sides | hit rate 1.1% among 290,000; in the data active means binding response below about 67% or above about 130%
GRK2 inh confirm: GRK2 aptamer-displacing inhibitors, retest, confirmation, biochemical, cherry pick 1, bead flow cytometry. shares compounds with GRK2 aptamer HTS. bead-bound GRK2, FAM-aptamer displacement. aptamer displacement, % at 10 µM. hit rate 4% among 2,000;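 active means aptamer displacement above 40%, near three times the noise of non-fluorescent compounds, on plates passing quality checks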;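 further: negative values mostly reflect intrinsic compound fluorescence rather than true enhancement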
Aptamer quench 1: quenches fluorescent RNA aptamer, GRK2 hit artifact; shares compounds with GRK2 aptamer HTS; Fluorescent RNA aptamer beads, quenching, flow cytometry; stronger effect = higher value; fluorescence change (kMESF span), kMESF (no concentration beside the values); 110 tested, under 10 active;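 active means compounds whose bead fluorescence drops by more than 37 kMESF across the dose range, marking them as dye quenchers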
Aptamer quench SP: quenches fluorescent RNA aptamer, GRK2 hit artifact. shares compounds with GRK2 aptamer HTS. Carboxyfluorescein RNA aptamer on beads, flow cytometry quenching; stronger effect = lower value. fluorescence response (% of DMSO), % at 10 µM. 2,000 tested, under 10 active. AID 504580;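 active means compounds that quench the bead-bound fluorescent RNA probe, cutting fluorescence to under half of the solvent control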;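 further: counterscreen run without GRK2 so only probe quenching by compound is measured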
GRK2 CP2: GRK2 aptamer-displacing inhibitors, hit retest, confirmation, biochemical, cherry pick 2, bead flow cytometry; shares compounds with GRK2 aptamer HTS; bead-bound GRK2, FAM-aptamer displacement; inhibition of aptamer binding, % at 10 µM; 360 tested, under 10 active;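 active means inhibition of aptamer binding above 40%, about triple the noise seen with nonglowing compounds, on plates passing quality control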;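 further: negative values mostly come from compounds that fluoresce themselves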
FAM quench CP2: counter-screen for GRK2 binding hits: quenchers of fluorescent RNA aptamer. 360 tested, under 10 active. shares compounds with GRK2 aptamer HTS. carboxyfluorescein RNA aptamer beads, flow cytometry quenching; stronger effect = lower value. fluorescence response vs DMSO, % at 10 µM;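 active means response vs DMSO under 50%, meaning signal dropped by over half, treated as fluorescence quencher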;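 further: labelled aptamer on streptavidin beads without GRK2 as a quench counter-screen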
Numbers stand for hits.

How did COc1ccc(NC(=O)CCCCC(=O)Nc2ccc(OC)cc2OC)c(OC)c1 do in these assays?
GRK2 aptamer HTS: inactive; Beta2AR agonist: inactive

Results for CC(C)Oc1cccc(C(=O)C2CCCN(Cc3cnc(N4CCOCC4)s3)C2)c1 (configuration not stated) ?
GRK2 aptamer HTS: 53.0; Beta2AR agonist: inactive; MEKK2 mut-MEK5: inactive; MEKK3 PB1 HTS: inactive; MEKK2 WT-MEK5: inactive; GRK2 inh confirm: inactive; Aptamer quench SP: inactive

Results for CC1=C(C(=O)OC(C)C)C(c2cccs2)n2ncnc2N1 (configuration not stated) ?
GRK2 aptamer HTS: 85; Beta2AR agonist: inactive; MEKK2 mut-MEK5: inactive; MEKK3 PB1 HTS: inactive; MEKK2 WT-MEK5: inactive; GRK2 inh confirm: inactive; Aptamer quench SP: inactive

How did CCOc1cc(N2CCOCC2)c(OCC)cc1NC(=O)c1ccc(OC)c(S(=O)(=O)N2CCOCC2)c1 do in these assays?
GRK2 aptamer HTS: inactive; Beta2AR agonist: inactive; GRK2 inh confirm: inactive; Aptamer quench SP: inactive

Results for COc1ccccc1CCNC(C)CCc1ccc(O)cc1 (configuration not stated) ?
GRK2 aptamer HTS: inactive; Beta2AR agonist: inactive; MEKK2 mut-MEK5: inactive; MEKK3 PB1 HTS: inactive; MEKK2 WT-MEK5: inactive

What do the screens show for `O=S(=O)(O)c1cc(O)c2c(O)c(N=Nc3cc(Cl)ccc3O)c(S(=O)(=O)O)cc2c1`?
GRK2 aptamer HTS: 99.0; Beta2AR agonist: inactive; MEKK2 mut-MEK5: inactive; MEKK3 PB1 HTS: inactive; MEKK2 WT-MEK5: inactive; GRK2 inh confirm: 70.0; Aptamer quench 1: inactive; Aptamer quench SP: inactive

What do the screens show for `NC(=O)c1ncn([C@@H]2O[C@H](CNCc3ccc(-c4cc(C(F)(F)F)ccc4Cl)o3)[C@@H](O)[C@H]2O)n1`?
Beta2AR agonist: inactive

How did Cc1cc(=O)c2ccccc2[nH]1 do in these assays?
GRK2 aptamer HTS: inactive; Beta2AR agonist: inactive; MEKK2 mut-MEK5: inactive; MEKK3 PB1 HTS: inactive; MEKK2 WT-MEK5: inactive; GRK2 inh confirm: inactive; Aptamer quench SP: inactive

How did Cc1cc(C)c(C(=O)C(C)OC(=O)c2ccccn2)cc1C (configuration not stated) do in these assays?
GRK2 aptamer HTS: inactive; Beta2AR agonist: inactive; MEKK2 mut-MEK5: inactive; MEKK3 PB1 HTS: inactive; MEKK2 WT-MEK5: inactive

Results for O=C(CN1C(=O)C(=O)N(Cc2ccco2)C1=O)Nc1ccccc1 ?
GRK2 aptamer HTS: inactive; Beta2AR agonist: inactive

Results for CCOCCCn1c(=NC(C)=O)c(C#N)cc2c(=O)n3ccccc3nc21 ?
GRK2 aptamer HTS: inactive; Beta2AR agonist: inactive; MEKK2 mut-MEK5: inactive; MEKK3 PB1 HTS: inactive; MEKK2 WT-MEK5: inactive

Results for CCCOc1ccc(CN(C(=O)c2cccc(OC)c2)C2CCS(=O)(=O)C2)cc1 (configuration not stated) ?
GRK2 aptamer HTS: 99.0; Beta2AR agonist: inactive; MEKK2 mut-MEK5: inactive; MEKK3 PB1 HTS: inactive; MEKK2 WT-MEK5: inactive; GRK2 inh confirm: inactive; Aptamer quench SP: inactive

Results for CCc1ccc(OCC(O)CN2CCN(c3ccccc3)CC2)cc1 (configuration not stated) ?
GRK2 aptamer HTS: inactive; Beta2AR agonist: inactive; MEKK2 mut-MEK5: inactive; MEKK3 PB1 HTS: inactive; MEKK2 WT-MEK5: inactive

What do the screens show for `CC(=O)Oc1ccc([N+](=O)[O-])cc1N1C(=O)c2ccccc2C1=O`?
GRK2 aptamer HTS: 100.0; Beta2AR agonist: inactive; MEKK2 mut-MEK5: inactive; MEKK3 PB1 HTS: inactive; MEKK2 WT-MEK5: inactive; GRK2 CP2: inactive; FAM quench CP2: inactive

How did Cc1ccc2nc(NCC(N)=O)nc(-c3ccccc3)c2c1 do in these assays?
GRK2 aptamer HTS: inactive; MEKK2 mut-MEK5: inactive; MEKK3 PB1 HTS: inactive; MEKK2 WT-MEK5: inactive

What do the screens show for `N#CC(CC(=O)c1ccc(F)cc1)c1ccc2c(c1)OCO2` (configuration not stated)?
GRK2 aptamer HTS: inactive; Beta2AR agonist: inactive; MEKK2 mut-MEK5: inactive; MEKK3 PB1 HTS: inactive; MEKK2 WT-MEK5: inactive

Results for CCOCCc1nnc(NC(=O)CCS(=O)(=O)c2ccccc2)s1 ?
GRK2 aptamer HTS: inactive; Beta2AR agonist: inactive; MEKK2 mut-MEK5: inactive; MEKK3 PB1 HTS: inactive; MEKK2 WT-MEK5: inactive; GRK2 inh confirm: inactive; Aptamer quench SP: inactive

How did Cc1cc(=O)[nH]c(SCc2cccc3ccccc23)n1 do in these assays?
GRK2 aptamer HTS: inactive; Beta2AR agonist: inactive; MEKK2 mut-MEK5: inactive; MEKK3 PB1 HTS: inactive; MEKK2 WT-MEK5: inactive; GRK2 inh confirm: inactive; Aptamer quench SP: inactive

What do the screens show for `COCCSc1nnc(NC(=O)CCS(=O)(=O)c2ccccc2)s1`?
GRK2 aptamer HTS: inactive; Beta2AR agonist: inactive; MEKK2 mut-MEK5: inactive; MEKK3 PB1 HTS: inactive; MEKK2 WT-MEK5: inactive; GRK2 inh confirm: inactive; Aptamer quench SP: inactive

What do the screens show for `O=C(Nc1ccon1)Nc1cccc(Cl)c1Cl`?
GRK2 aptamer HTS: inactive; Beta2AR agonist: inactive; MEKK2 mut-MEK5: inactive; MEKK3 PB1 HTS: inactive; MEKK2 WT-MEK5: inactive

Results for O=C(NCCCN1CCN(c2ccccc2F)CC1)Nc1ccc(F)cc1 ?
GRK2 aptamer HTS: inactive; Beta2AR agonist: inactive; MEKK2 mut-MEK5: inactive; MEKK3 PB1 HTS: inactive; MEKK2 WT-MEK5: inactive; GRK2 inh confirm: inactive; Aptamer quench SP: inactive

How did CN(CC1CCCN(CCc2ccc(F)cc2)C1)C(=O)CCC(N)=O (configuration not stated) do in these assays?
GRK2 aptamer HTS: inactive; Beta2AR agonist: inactive; MEKK2 mut-MEK5: inactive; MEKK3 PB1 HTS: inactive; MEKK2 WT-MEK5: inactive

How did FC(F)(F)c1cc(-c2ccco2)nc(NCc2ccco2)n1 do in these assays?
GRK2 aptamer HTS: inactive; Beta2AR agonist: inactive; MEKK2 mut-MEK5: inactive; MEKK3 PB1 HTS: inactive; MEKK2 WT-MEK5: inactive

How did CC1(C)CC(=O)C2=C(C1)NC(=O)NC2c1ccccc1 (configuration not stated) do in these assays?
GRK2 aptamer HTS: 47.0; Beta2AR agonist: inactive; MEKK2 mut-MEK5: inactive; MEKK3 PB1 HTS: inactive; MEKK2 WT-MEK5: inactive; GRK2 inh confirm: inactive; Aptamer quench SP: inactive

Bioassay records deposited in PubChem BioAssay by NMMLSC.
